# Results: publication PMC7862700, “An all-to-all approach to the identification of sequence-specific readers for epigenetic DNA modifications on cytosine”
# Assays:
# Assay in all cases: DAPPL (digital affinity profiling via proximity ligation, sequencing); 10 mM Tris-HCl pH 7.5, 50 mM NaCl, 1 mM DTT, 4% glycerol, room temperature, 30 min; GST-TFs on glutathione beads, 16-mer random dsDNA library, 0.1% formaldehyde crosslink after washing; high values mean tight binding
# [1] = molecular target: T1, FEV (Homo sapiens, UniProt Q99581 1-238); conditions: protein: recombinant; tags: N-terminal GST; dsDNA, one strand shown
# T1 sequence: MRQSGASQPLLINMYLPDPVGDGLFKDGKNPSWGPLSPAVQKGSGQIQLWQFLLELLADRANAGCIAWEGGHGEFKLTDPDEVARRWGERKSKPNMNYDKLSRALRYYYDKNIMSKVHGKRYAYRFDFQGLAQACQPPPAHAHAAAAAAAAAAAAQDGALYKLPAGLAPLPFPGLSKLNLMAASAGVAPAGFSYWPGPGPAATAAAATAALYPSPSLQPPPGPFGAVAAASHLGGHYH
# Method in brief: (§1)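 Binding signal is defined as a hexamer's read frequency for one factor over its frequency for the tag-only sample. To obtain reads, GST-fused human transcription factors were expressed in yeast, captured on glutathione beads, barcoded with DNA and pooled with that sample. Pools met 200 nmole of a 16-mer random double-stranded DNA library in Tris/NaCl/DTT/glycerol buffer for 30 min at room temperature before washing, 0.1% formaldehyde crosslinking, proximity ligation (BsaI/T4 ligase, 1 h, 37 °C), PCR and Illumina NextSeq500 sequencing.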
# [2] = molecular target: ETV5 (Homo sapiens, UniProt P41161 1-510); conditions: protein: recombinant; tags: N-terminal GST; dsDNA, one strand shown
# Sequence of ETV5 (P41161 whole entry): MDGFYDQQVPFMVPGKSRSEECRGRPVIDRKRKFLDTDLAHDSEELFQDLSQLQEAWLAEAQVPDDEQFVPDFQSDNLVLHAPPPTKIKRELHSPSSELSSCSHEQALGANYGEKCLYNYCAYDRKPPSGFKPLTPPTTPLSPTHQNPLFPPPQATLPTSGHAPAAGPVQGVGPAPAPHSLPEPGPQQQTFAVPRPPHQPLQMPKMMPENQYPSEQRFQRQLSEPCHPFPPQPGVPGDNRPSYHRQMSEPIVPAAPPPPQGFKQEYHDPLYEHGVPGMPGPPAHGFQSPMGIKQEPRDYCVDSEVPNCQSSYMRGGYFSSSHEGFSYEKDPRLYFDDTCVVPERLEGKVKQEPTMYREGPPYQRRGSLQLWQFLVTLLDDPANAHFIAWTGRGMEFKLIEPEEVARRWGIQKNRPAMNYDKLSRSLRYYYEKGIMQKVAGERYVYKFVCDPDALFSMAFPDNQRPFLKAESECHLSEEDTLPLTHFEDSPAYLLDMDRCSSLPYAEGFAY
# Method in brief: as §1
# [3] = molecular target: HSF1 (Homo sapiens, UniProt Q00613 1-529); conditions: protein: recombinant; tags: N-terminal GST; chain copies: 3; dsDNA, one strand shown
# Sequence of HSF1 (Q00613 whole entry): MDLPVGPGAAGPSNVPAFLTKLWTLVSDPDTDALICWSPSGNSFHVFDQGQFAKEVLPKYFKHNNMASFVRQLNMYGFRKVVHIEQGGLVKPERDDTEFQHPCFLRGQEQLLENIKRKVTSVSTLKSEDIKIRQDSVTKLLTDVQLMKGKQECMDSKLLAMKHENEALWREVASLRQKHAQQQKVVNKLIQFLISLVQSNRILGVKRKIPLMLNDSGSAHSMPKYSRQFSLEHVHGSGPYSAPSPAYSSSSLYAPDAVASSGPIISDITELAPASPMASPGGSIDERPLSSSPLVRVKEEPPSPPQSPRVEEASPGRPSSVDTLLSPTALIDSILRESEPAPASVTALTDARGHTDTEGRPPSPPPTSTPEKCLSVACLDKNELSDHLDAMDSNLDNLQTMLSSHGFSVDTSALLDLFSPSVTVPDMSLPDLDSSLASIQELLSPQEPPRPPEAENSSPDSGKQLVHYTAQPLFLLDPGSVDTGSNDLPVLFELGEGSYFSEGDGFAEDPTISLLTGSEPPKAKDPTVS
# Method in brief: as §1
# [4] = molecular target: T2, SPIC (Homo sapiens, UniProt Q8N5J4 1-248); conditions: protein: recombinant; tags: N-terminal GST; dsDNA, one strand shown
# T2 sequence: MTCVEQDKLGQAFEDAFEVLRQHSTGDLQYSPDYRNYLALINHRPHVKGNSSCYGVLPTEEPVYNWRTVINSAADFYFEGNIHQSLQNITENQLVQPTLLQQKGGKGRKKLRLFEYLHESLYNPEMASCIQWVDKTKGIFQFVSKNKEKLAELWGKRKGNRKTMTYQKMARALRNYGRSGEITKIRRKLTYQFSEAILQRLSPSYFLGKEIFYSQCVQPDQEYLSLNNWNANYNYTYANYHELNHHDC
# Method in brief: as §1
# [5] = molecular target: ELF4 (Homo sapiens, UniProt Q99607 1-663); conditions: protein: recombinant; tags: N-terminal GST; dsDNA, one strand shown
# Sequence of ELF4 (Q99607 whole entry): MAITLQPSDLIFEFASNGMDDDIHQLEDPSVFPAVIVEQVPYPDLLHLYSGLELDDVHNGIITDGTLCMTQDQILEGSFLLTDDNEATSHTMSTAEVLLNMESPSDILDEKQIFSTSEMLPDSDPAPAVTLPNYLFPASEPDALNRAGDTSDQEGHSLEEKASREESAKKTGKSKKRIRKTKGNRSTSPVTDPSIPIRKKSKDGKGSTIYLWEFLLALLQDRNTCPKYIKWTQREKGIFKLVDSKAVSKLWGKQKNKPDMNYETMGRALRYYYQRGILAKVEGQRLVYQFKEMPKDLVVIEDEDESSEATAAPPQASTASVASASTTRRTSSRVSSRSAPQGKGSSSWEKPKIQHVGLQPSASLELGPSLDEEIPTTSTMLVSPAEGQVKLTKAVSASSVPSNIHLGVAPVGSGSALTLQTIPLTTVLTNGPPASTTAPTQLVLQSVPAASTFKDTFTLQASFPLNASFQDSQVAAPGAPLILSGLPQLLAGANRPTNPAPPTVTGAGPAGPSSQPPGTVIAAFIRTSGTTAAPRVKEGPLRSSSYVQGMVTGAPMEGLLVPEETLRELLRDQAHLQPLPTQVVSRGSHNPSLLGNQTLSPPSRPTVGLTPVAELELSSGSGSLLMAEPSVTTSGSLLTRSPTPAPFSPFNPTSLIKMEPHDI
# Method in brief: as §1
# [6] = molecular target: T3, ELK4 (Homo sapiens, UniProt P28324-2 1-405); conditions: protein: recombinant; tags: N-terminal GST; dsDNA, one strand shown
# T3 sequence: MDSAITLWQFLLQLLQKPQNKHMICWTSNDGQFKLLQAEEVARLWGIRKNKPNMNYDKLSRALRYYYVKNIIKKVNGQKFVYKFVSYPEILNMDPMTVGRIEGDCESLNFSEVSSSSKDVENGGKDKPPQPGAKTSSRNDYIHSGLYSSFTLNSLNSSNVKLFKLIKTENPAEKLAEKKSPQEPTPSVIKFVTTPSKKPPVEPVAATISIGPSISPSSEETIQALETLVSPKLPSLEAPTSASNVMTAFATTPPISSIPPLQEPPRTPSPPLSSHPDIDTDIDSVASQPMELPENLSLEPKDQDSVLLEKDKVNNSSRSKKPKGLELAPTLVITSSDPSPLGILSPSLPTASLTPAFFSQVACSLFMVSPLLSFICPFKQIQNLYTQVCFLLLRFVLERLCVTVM
# Method in brief: as §1
# [7] = molecular target: T4, ETV2 (Homo sapiens, UniProt O00321 1-342); conditions: protein: recombinant; tags: N-terminal GST; dsDNA, one strand shown
# T4 sequence: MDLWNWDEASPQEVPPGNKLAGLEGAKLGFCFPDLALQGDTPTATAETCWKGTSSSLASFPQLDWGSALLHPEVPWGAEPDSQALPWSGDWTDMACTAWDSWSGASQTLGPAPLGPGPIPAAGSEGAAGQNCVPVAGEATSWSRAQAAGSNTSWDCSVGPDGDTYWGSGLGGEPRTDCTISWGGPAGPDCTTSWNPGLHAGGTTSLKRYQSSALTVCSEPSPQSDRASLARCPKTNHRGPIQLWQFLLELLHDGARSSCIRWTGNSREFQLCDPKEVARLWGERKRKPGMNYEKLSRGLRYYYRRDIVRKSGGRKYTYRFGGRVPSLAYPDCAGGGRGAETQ
# Method in brief: as §1
# [8] = molecular target: T5, ELF3 (Homo sapiens, UniProt P78545 1-371); conditions: protein: recombinant; tags: N-terminal GST; dsDNA, one strand shown
# T5 sequence: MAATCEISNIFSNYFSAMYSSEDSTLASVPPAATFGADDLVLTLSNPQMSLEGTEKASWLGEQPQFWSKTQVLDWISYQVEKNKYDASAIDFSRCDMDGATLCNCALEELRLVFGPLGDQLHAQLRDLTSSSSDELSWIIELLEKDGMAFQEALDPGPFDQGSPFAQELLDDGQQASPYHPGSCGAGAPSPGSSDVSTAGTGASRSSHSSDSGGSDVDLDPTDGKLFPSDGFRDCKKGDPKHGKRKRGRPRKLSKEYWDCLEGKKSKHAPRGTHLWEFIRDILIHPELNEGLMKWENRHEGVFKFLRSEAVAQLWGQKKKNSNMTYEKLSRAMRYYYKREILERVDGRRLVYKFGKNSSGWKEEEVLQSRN
# Method in brief: as §1
# [9] = molecular target: CRX (Homo sapiens, UniProt O43186 1-299); conditions: protein: recombinant; tags: N-terminal GST; dsDNA, one strand shown
# Sequence of CRX (O43186 whole entry): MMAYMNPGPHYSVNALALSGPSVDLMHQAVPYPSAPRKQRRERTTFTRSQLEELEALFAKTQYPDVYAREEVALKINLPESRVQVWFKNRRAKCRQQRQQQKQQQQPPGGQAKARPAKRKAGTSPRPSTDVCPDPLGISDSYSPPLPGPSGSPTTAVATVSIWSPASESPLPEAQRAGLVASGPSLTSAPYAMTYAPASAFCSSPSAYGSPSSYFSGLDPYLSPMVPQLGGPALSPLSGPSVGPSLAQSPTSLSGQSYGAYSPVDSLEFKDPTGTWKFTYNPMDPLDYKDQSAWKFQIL
# Method in brief: as §1
# [10] = molecular target: ETV1 (Homo sapiens, UniProt P50549 1-477); conditions: protein: recombinant; tags: N-terminal GST; dsDNA, one strand shown
# Sequence of ETV1 (P50549 whole entry): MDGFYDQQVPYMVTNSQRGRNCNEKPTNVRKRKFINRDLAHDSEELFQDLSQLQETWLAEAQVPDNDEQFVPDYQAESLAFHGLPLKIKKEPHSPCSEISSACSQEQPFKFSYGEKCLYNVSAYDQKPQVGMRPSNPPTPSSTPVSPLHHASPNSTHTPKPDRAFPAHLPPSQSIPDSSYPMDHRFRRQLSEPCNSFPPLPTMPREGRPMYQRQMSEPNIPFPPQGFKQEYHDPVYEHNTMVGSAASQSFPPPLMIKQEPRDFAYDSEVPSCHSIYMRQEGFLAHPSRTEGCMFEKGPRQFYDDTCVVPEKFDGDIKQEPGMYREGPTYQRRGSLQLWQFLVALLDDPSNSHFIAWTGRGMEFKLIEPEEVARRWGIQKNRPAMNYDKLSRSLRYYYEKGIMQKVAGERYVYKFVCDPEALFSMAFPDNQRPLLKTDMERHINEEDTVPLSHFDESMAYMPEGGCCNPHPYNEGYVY
# Method in brief: as §1
# [11] = molecular target: T6, ERF (Homo sapiens, UniProt P50548 1-548); conditions: protein: recombinant; tags: N-terminal GST; dsDNA, one strand shown
# T6 sequence: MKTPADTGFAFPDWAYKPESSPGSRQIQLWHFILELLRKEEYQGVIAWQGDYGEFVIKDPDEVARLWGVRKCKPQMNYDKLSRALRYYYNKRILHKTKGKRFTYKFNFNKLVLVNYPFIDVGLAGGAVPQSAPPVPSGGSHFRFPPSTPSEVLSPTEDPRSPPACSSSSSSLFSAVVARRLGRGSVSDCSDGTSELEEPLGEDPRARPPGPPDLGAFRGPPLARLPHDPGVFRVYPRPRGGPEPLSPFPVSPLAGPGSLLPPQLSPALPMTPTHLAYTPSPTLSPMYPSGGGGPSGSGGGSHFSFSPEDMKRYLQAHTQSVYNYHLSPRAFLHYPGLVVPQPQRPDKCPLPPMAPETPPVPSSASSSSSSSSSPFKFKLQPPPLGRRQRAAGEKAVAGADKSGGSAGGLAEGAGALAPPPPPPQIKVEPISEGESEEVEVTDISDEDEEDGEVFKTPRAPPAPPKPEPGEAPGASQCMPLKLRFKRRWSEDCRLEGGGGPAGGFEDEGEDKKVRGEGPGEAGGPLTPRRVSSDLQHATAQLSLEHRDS
# Method in brief: as §1
# [12] = molecular target: T7, ETV3L (Homo sapiens, UniProt Q6ZN32 1-361); conditions: protein: recombinant; tags: N-terminal GST; dsDNA, one strand shown
# T7 sequence: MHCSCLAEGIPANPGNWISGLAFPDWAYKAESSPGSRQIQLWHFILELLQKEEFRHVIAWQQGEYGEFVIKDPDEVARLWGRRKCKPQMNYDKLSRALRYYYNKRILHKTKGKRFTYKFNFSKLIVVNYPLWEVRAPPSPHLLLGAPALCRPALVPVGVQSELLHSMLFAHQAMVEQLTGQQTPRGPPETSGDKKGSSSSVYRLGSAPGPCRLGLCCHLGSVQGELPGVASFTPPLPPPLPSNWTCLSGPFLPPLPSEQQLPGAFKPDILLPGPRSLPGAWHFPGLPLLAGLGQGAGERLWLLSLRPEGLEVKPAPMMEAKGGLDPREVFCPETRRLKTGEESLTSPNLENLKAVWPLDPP
# Method in brief: as §1
# [13] = molecular target: T8, ETS2 (Homo sapiens, UniProt P15036 1-469); conditions: protein: recombinant; tags: N-terminal GST; dsDNA, one strand shown
# T8 sequence: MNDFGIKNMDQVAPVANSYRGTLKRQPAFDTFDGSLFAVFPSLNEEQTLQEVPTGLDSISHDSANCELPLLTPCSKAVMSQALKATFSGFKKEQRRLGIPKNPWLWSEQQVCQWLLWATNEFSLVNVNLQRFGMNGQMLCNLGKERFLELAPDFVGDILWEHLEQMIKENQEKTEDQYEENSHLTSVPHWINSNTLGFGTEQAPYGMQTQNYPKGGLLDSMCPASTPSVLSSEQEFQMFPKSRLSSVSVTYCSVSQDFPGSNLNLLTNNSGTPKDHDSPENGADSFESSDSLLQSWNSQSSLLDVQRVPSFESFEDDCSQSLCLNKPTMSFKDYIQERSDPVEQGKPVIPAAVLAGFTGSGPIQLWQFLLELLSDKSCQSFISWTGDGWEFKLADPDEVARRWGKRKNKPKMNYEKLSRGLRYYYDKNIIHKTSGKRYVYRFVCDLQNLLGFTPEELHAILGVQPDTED
# Method in brief: as §1
# [14] = molecular target: T9, SPDEF (Homo sapiens, UniProt O95238 1-335); conditions: protein: recombinant; tags: N-terminal GST; dsDNA, one strand shown
# T9 sequence: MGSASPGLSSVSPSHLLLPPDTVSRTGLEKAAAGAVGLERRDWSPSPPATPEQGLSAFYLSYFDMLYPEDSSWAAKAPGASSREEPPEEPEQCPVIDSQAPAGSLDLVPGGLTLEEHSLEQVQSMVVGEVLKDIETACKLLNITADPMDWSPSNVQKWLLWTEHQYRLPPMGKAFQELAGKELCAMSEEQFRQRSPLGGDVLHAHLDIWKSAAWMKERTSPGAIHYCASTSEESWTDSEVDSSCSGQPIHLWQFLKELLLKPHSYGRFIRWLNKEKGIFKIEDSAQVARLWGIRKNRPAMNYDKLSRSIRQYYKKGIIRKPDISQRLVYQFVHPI
# Method in brief: as §1
# [15] = molecular target: T10, ETV7 (Homo sapiens, UniProt Q9Y603 1-341); conditions: protein: recombinant; tags: N-terminal GST; dsDNA, one strand shown
# T10 sequence: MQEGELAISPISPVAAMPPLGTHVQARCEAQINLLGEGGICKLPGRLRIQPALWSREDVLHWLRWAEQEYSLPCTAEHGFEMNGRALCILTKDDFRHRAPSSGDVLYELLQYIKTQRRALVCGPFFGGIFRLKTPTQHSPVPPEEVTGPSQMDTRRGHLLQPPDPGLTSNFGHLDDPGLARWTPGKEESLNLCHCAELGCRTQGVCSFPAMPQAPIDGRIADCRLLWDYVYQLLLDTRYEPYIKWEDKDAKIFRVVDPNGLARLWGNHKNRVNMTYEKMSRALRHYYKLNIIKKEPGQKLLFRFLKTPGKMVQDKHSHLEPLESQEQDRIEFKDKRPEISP
# Method in brief: as §1
# [16] = molecular target: T11, ELF5 (Homo sapiens, UniProt Q9UKW6-2 1-255); conditions: protein: recombinant; tags: N-terminal GST; dsDNA, one strand shown
# T11 sequence: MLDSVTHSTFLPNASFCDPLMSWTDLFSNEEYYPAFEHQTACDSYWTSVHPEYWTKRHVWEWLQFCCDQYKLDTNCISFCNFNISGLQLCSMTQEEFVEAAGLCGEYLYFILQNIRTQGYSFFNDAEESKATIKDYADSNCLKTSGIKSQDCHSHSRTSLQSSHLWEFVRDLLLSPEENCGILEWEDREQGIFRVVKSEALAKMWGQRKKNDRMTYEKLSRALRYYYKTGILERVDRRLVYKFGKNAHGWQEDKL
# Method in brief: as §1
# [17] = molecular target: T12, ETV3 (Homo sapiens, UniProt P41162-2 1-143); conditions: protein: recombinant; tags: N-terminal GST; dsDNA, one strand shown
# T12 sequence: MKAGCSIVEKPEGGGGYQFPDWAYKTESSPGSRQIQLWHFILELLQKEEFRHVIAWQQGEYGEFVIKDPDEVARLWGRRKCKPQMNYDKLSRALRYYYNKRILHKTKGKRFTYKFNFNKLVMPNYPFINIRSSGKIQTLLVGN
# Method in brief: as §1
# [18] = molecular target: ETV6 (Homo sapiens, UniProt P41212 1-452); conditions: protein: recombinant; tags: N-terminal GST; dsDNA, one strand shown
# Sequence of ETV6 (P41212 whole entry): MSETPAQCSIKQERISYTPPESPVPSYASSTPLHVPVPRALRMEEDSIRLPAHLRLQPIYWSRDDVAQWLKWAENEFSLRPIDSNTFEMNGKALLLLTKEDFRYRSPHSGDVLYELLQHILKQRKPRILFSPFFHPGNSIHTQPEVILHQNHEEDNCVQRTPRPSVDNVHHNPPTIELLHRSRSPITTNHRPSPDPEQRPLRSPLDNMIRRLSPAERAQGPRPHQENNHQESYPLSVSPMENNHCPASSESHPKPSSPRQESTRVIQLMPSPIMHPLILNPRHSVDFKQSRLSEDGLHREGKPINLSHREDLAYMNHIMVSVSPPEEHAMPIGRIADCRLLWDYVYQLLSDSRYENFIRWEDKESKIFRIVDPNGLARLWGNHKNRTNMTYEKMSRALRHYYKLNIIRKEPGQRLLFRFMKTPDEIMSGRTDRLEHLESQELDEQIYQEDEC
# Method in brief: as §1
sequence,measurement,setting,value
AAGTAG,binding signal,[1],"1.21 fold enrichment (6-mer frequency, TF over GST control)"
same,binding signal,[2],"1.25 fold enrichment (6-mer frequency, TF over GST control)"
same,binding signal,[3],"1.11 fold enrichment (6-mer frequency, TF over GST control)"
same,binding signal,[4],"1.3 fold enrichment (6-mer frequency, TF over GST control)"
same,binding signal,[5],"1.18 fold enrichment (6-mer frequency, TF over GST control)"
same,binding signal,[6],"1.06 fold enrichment (6-mer frequency, TF over GST control)"
same,binding signal,[7],"1.18 fold enrichment (6-mer frequency, TF over GST control)"
same,binding signal,[8],"1.31 fold enrichment (6-mer frequency, TF over GST control)"
same,binding signal,[9],"1.2 fold enrichment (6-mer frequency, TF over GST control)"
same,binding signal,[10],"1.28 fold enrichment (6-mer frequency, TF over GST control)"
same,binding signal,[11],"1.22 fold enrichment (6-mer frequency, TF over GST control)"
same,binding signal,[12],"1.16 fold enrichment (6-mer frequency, TF over GST control)"
same,binding signal,[13],"1.31 fold enrichment (6-mer frequency, TF over GST control)"
same,binding signal,[14],"1.07 fold enrichment (6-mer frequency, TF over GST control)"
same,binding signal,[15],"1.23 fold enrichment (6-mer frequency, TF over GST control)"
same,binding signal,[16],"1.28 fold enrichment (6-mer frequency, TF over GST control)"
same,binding signal,[17],"1.26 fold enrichment (6-mer frequency, TF over GST control)"
same,binding signal,[18],"1.28 fold enrichment (6-mer frequency, TF over GST control)"
